From PubChem BioAssay (NCI)
About 83,000 compounds went through this panel and 20% of them were active in at least one assay; those are over-represented in the sample as a whole.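 Method: cells in 96-well plates; compound added at one concentration; 48 h incubation; percent growth measured; values under 10 scored active.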 Activity calls are given as the source filed them.

Tested on: KM12 colon
Assay: NCI-60 one-dose screen, 48 h (100 = growth as untreated, 0 = no growth, -100 = all killed)
Settings: 10 µM unless noted
Method: Growth inhibition of the KM12 human tumor cell line is measured as a screen for anti-cancer activity. Cells are grown in 96 well plates and exposed to the test compound for 48 hours. Compounds are tested at a single concentration, which is 10^-5 M for most compounds. The reported endpoint is percent growth (GI% or GIPRCNT), where numbers from 0 - 100% represent growth inhibition, and numbers from -100% - 0 represent cell death. For example, a value of 40 represents 60% growth inhibition. A value of 0 means no net growth occurred over the course of the experiment. A value of -40 indicates 40% of cells at the beginning of the experiment died by the end of the experiment. A value of -100 means all cells are dead at the end of the experiment.
NCI-60 Human Tumor Cell Lines Screen was performed using the standard one-dose NCI protocol, which is described in more detail at https://dtp.cancer.gov/discovery_development/nci-60/default.htm.
Compounds with GIPRCNT values below 10 were considered active. Activity score was based on GIPRCNT using the following formula: […]
Score is 0 for GIPRCNT values of 100 or above, 50 for GIPRCNT values of 0, and 100 for GIPRCNT values of -100.

Compound	growth
O=S(=O)(NCCNc1nccc(-c2c(-c3ccc(F)c(O)c3)nc3sccn23)n1)c1ccc(F)cc1	25.7% (inactive)
CCc1n(Cc2ccc3ccccc3n2)cc[n+]1Cc1ccc2ccccc2n1	12.2% (inactive)
C=C1C(=O)O[C@H]2[C@H]1CC/C(Cn1cc(CCC)nn1)=C\CC[C@@]1(C)O[C@@H]21	81.1% (inactive)
COc1ccc(/C=C/C(=O)c2cc3c(N)c(C(=O)Nc4cccc(Cl)c4C)sc3nc2C)cc1	7.8% (active)
COc1ccc(-c2nc3c(N)c(CO)cnc3s2)cc1	88.4% (inactive)
COc1cc(OC)c(C(=O)C(CN(C)C)CN(C)C)cc1OC	111% (inactive)
CN1CCN(CCOc2ccc(-c3cnc4c(-c5ccc(F)cc5)cnn4c3)cc2)CC1	9.72% (active)
C=C1C(=O)O[C@H]2[C@H]1CC/C(CNC(=O)c1c[nH]c3ccc(F)cc13)=C\CC[C@@]1(C)O[C@@H]21	42.4% (inactive)
CCCCNC(=O)Oc1ccc(/C(=C(/C)Cc2ccc(OC)cc2)c2ccc(OCCN3CCCCCC3)cc2)cc1	60.6% (inactive)
Cc1ccc(S(=O)(=O)N2CCC(=O)c3ccccc32)cc1	33.5% (inactive)
N#Cc1nc(-c2ccccc2)oc1S(=O)(=O)N1CCN(c2ccc(F)cc2)CC1	81.9% (inactive)
O=C1/C(=C/c2ccc(F)cc2)CN(C(=O)C(Cl)Cl)C/C1=C\c1ccc(F)cc1	-66.3% (active)
CCN(CC)CCCN1C(=O)c2c(c(C)c3c(oc4ccc(OC)cc43)c2C)C1=O	104% (inactive)
CCOC(=O)c1c(C)nc2ccccc2c1/C=C/c1cccs1	77.8% (inactive)
CC/C(Cc1ccccc1)=C(\c1ccc(OCCCN(C)C)cc1)c1ccc(OC(=O)NCc2ccccc2)cc1	72.8% (inactive)
Cc1n[nH]c2ccc(Br)cc2c1=O	95.9% (inactive)
CC1=C(C(=O)Nc2nc(-c3ccc(Cl)cc3)cs2)[C@H](c2ccc(O)cc2)NC(=O)N1	96.9% (inactive)
Nc1nc(NC(=O)Nc2ccc(C(=O)O)cc2)nn1-c1ccc(S(N)(=O)=O)cc1	89.6% (inactive)
Cc1ccc2nc(-c3ccc(C(=O)NNC(=S)Nc4ccccc4)cc3)[nH]c2c1	94.8% (inactive)
Cc1nc2sc(C(=O)Nc3cccc(Br)c3C)c(N)c2cc1C(O)c1ccccc1 (stereo not given)	5.99% (active)

Compound	growth
CCN1CCN(CCNc2nccc(-c3c(-c4ccc(F)c(OC)c4)nc4sccn34)n2)S1(=O)=O	74.2% (inactive)
COc1ccc(C2CC(c3cc(OC)c(OC)c(OC)c3)=NO2)cc1OCCCCOc1cc2c(cc1OC)C(=O)N1CCC[C@H]1C=N2 (stereo not given in full)	-22% (active)
CC(C)(C)n1cc(-c2ccnc(NCCCNS(=O)(=O)c3cccc4ccccc34)c2)c(-c2cccc(F)c2)n1	76.6% (inactive)
O=S(=O)(NCCCNc1nccc(-c2c(-c3cccc(F)c3)nc3occn23)n1)c1ccc(F)cc1	40.4% (inactive)
COc1ccc(C(=O)Cn2c(C(=O)c3ccc(OC)cc3)nc3ccccc32)cc1	24.8% (inactive)
CC1=C2[C@@H](CC1)[C@]1(C)O[C@@](C3CCCCC3)(C[C@H]1OC(=O)CO)[C@H]2OC(=O)/C=C/c1ccccc1	79.6% (inactive)
NC(=O)c1c(NC(=O)c2cccs2)sc2c1CCC(=O)C2	20.3% (inactive)
Nc1nc(N)c2c(n1)NC(c1ccc(Cl)cc1)C1CCc3ccccc3C1=N2 (stereo not given)	55.4% (inactive)
Cn1ccc(=O)nc1	95% (inactive)
COc1ccc(/C=C/c2c(C(=O)/C=C/c3ccccc3)c(C)nc3ccccc23)cc1	3.01% (active)
O=C(N/N=C/c1cc(Cl)ccc1O)c1ccccc1Nc1ccnc(C(F)(F)F)c1	34.5% (inactive)
O=C(CN1CCCCCC1)Nc1nc2ccc(NCc3ccc(Cl)cc3)cc2s1	96.6% (inactive)
O=c1nc(-c2ccccc2)c2cc(-c3ccc(C(F)(F)F)nc3)ccc2[nH]1	91.1% (inactive)
CCc1ccc(CCC(=O)Nc2ncc(Cc3ccccc3)s2)o1	18.4% (inactive)
COc1ccc(-c2cc(-c3ccccc3)nc(N3CCN(CCNc4ccnc5cc(Cl)ccc45)CC3)n2)cc1	-26.9% (active)
COc1ccc(CCN2C(=O)/C(=C/c3ccc(C4Oc5ccccc5C5CC(c6ccccc6)=NN54)cc3)SC2=S)cc1 (stereo not given)	106% (inactive)
O=C(CC(=O)Nc1cccc(C(=O)O)c1)Nc1cccc(C(=O)O)c1	112% (inactive)
O=C(Nc1ccc(Cl)cc1)Oc1c(Cl)c(Cl)c(Cl)c(Cl)c1Cl	96.6% (inactive)
Cc1cccc2c1C[C@@]1(C2=O)C(c2ccc(C(C)(C)C)cc2)=NOS1=O (stereo not given in full)	91.9% (inactive)
O=C(N/N=C\c1ccccc1S(=O)(=O)O)N/N=C/c1ccccc1S(=O)(=O)O	94.1% (inactive)
